# Laboratory results published in PubChem BioAssay (NCI).
# Where “and” joins values, the source holds several entries; their conditions need not be identical. Equal entries are not always repeated. Compounds without any hit were thinned out: in the full panel of roughly 83,000, 20% have a hit.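 Activity criterion: percent growth below 10, measured after cells in 96-well plates were exposed to a single compound concentration for 48 hours.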 Unmarked numbers belong to inactive results. Calls of active or inactive are those of the source.
# System: SW-620 colon
# Experiment: NCI-60 one-dose screen, 48 h (100 = growth as untreated, 0 = no growth, -100 = all killed)
# Conditions: 10 µM unless noted
row,SMILES,growth
1,CC[C@]12C=CCN3CC[C@@]4(c5ccc(OC)cc5N(C)[C@H]4[C@@](O)(C(=O)OC)[C@@H]1OC(=O)CCCC[P+](c1ccc(F)cc1)(c1ccc(F)cc1)c1ccc(F)cc1)[C@@H]32,36.9%
2,FC(F)(F)c1cc2c(Cl)ncnc2n1CCN1CCCCC1,34%
3,O=C(CSc1nnc(-c2ccc(-c3nc4ccc(Cl)cc4[nH]3)cc2)o1)Nc1ccccc1,0.173% (active)
4,Cc1cccc(NCC(=O)N2CCN(c3ncnc4c3cnn4-c3ccccc3)CC2)c1,81.5%
5,CS(=O)(=O)c1ccc(-n2nc(C(=O)NCc3ccccc3)cc2-c2ccc(Cl)cc2)cc1,99.8%
6,CS(=O)(=O)Nc1cccc(-n2c(COc3ccc(OC(F)(F)F)cc3)nc3ccccc32)c1,97.3% and 108%
7,O=C(CSc1nc2sc3c(c2c(=O)n1-c1ccc(Cl)cc1)CCCC3)NNC(=O)c1ccc(Br)cc1,76.1%
8,O=C(c1ccc(Cl)cc1)C1[C@H](c2ccccc2Cl)[C@@H](c2ccccc2)NC12C(=O)Nc1ccccc12 (stereo partly drawn),-5.33% (active)
9,O=C1NC(=NC23CC4CC(CC(C4)C2)C3)N/C1=C\c1ccc2ncccc2c1,1.21% (active)
10,N#CC1=C(c2ccco2)Nc2c(c(-c3ccccc3)nn2-c2ccccc2)C12C(=O)Nc1ccc(Cl)cc12 (stereo not drawn),15.9%
11,O=C(c1ccc(O)cc1)C1[C@H](c2ccccc2Br)[C@@H](c2ccccc2)NC12C(=O)Nc1ccccc12 (stereo partly drawn),27.7%
12,c1ccc(CSc2nnc(-c3ccc4nc(-c5ccccc5)[nH]c4c3)o2)cc1,10%
13,O=C(CSc1nnc(-c2ccc(-c3nc4ccccc4[nH]3)cc2)o1)Nc1ccccc1,19.9%
14,CCCCCCCCCCCCCCCCCC(=O)Nc1ccc(OC)cc1,103%
15,Nc1nn2c(-c3cc4ccccc4oc3=O)ccnc2c1N=Nc1ccccc1,93%
16,O=C1NC(=S)/C(=C/c2cn(-c3ccccc3)nc2-c2ccccc2)S1,39.3%
17,CC(Nc1ncnc2ccc(-c3ccc4oc(N)nc4c3)cc12)c1ccccc1 (stereo not drawn),-66.6% (active)
18,O=C(N/N=C/c1ccsc1)c1[nH]c2ccc(Br)cc2c1-c1ccccc1,-68% (active)
